Test results reported in paper PMC7862700, “An all-to-all approach to the identification of sequence-specific readers for epigenetic DNA modifications on cytosine”.

Experiments:
Assay in all cases: DAPPL (digital affinity profiling via proximity ligation, sequencing); 10 mM Tris-HCl pH 7.5, 50 mM NaCl, 1 mM DTT, 4% glycerol, room temperature, 30 min; GST-TFs on glutathione beads, 16-mer random dsDNA library, 0.1% formaldehyde crosslink after washing; high values mean tight binding
Details in all cases: protein: recombinant; tags: N-terminal GST; dsDNA, one strand shown
ELK1 = biological target: T1, ELK1 (Homo sapiens, UniProt P19419 1-428)
T1 sequence: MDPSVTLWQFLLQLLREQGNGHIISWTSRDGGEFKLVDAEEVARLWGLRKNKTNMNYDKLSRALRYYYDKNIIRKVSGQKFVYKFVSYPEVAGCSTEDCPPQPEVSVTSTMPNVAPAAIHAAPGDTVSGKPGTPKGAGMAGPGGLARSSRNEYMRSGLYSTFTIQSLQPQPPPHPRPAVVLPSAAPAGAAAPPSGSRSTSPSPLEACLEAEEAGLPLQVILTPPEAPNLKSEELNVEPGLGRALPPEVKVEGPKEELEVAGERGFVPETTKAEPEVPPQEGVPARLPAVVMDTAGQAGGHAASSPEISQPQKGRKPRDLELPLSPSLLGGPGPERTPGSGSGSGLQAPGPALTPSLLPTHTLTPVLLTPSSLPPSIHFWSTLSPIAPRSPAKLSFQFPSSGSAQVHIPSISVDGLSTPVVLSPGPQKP
Summary of the method: (§1)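 The binding signal reported is, for every hexamer, its read frequency for a factor over its read frequency for the tag-only sample. Reads came from pools of yeast-expressed, GST-fused human transcription factors on glutathione beads, barcoded with DNA and mixed with that sample, which were incubated with 200 nmole of a random double-stranded 16-mer DNA library in Tris/NaCl/DTT/glycerol buffer at room temperature for 30 min. After washing, the pools were crosslinked with 0.1% formaldehyde, proximity-ligated with BsaI/T4 ligase for 1 h at 37 °C, PCR-amplified and sequenced on an Illumina NextSeq500.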

GABPA = biological target: T2, GABPA (Homo sapiens, UniProt Q06546 1-454)
T2 sequence: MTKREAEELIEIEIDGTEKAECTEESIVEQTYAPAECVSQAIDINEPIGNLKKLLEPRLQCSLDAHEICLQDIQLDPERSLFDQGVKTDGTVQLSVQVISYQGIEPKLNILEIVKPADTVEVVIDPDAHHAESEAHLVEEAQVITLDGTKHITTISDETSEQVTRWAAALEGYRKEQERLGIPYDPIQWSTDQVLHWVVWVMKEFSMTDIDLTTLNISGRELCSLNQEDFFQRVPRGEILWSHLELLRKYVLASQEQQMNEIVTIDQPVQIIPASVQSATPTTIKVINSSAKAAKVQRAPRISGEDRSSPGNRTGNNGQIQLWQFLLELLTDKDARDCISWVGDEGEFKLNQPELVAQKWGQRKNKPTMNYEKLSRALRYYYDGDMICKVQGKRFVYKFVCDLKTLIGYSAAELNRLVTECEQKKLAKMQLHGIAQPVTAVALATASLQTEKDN
Summary of the method: as §1

ERG = biological target: T3, ERG (Homo sapiens, UniProt P11308 1-479)
T3 sequence: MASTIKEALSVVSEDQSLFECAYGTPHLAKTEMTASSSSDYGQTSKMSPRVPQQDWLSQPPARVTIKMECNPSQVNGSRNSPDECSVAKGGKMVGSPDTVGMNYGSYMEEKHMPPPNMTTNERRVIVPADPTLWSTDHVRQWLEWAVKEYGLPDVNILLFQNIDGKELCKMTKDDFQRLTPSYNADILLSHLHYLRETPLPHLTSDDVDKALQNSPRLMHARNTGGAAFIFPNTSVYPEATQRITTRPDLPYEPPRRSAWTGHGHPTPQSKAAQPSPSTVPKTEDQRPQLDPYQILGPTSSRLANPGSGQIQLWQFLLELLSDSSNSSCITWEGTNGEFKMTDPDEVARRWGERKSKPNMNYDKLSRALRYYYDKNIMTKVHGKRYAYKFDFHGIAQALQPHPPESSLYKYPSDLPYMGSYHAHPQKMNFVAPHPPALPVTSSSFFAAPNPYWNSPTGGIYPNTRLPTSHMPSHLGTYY
Summary of the method: as §1

ELF1 = ELF1 (Homo sapiens, UniProt P32519 1-619)
Summary of the method: as §1

EHF = biological target: T4, EHF (Homo sapiens, UniProt Q9NZC4 1-300)
T4 sequence: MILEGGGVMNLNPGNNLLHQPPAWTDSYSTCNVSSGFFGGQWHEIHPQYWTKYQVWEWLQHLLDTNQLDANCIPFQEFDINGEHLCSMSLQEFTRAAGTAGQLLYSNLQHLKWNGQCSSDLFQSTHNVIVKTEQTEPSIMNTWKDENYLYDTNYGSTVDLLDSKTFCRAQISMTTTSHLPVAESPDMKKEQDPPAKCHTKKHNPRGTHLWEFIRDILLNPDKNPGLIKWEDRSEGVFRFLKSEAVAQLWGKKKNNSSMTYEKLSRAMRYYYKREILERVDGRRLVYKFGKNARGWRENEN
Summary of the method: as §1

FEV = biological target: T5, FEV (Homo sapiens, UniProt Q99581 1-238)
T5 sequence: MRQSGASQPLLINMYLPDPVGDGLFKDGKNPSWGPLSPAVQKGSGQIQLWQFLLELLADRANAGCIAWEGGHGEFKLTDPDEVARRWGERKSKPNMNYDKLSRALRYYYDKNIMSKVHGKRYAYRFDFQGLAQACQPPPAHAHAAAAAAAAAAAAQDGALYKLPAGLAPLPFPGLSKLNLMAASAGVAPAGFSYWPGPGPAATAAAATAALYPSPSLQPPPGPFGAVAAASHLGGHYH
Summary of the method: as §1

ETV5 = ETV5 (Homo sapiens, UniProt P41161 1-510)
Summary of the method: as §1

ELF4 = ELF4 (Homo sapiens, UniProt Q99607 1-663)
Summary of the method: as §1

ELK4 = biological target: T6, ELK4 (Homo sapiens, UniProt P28324-2 1-405)
T6 sequence: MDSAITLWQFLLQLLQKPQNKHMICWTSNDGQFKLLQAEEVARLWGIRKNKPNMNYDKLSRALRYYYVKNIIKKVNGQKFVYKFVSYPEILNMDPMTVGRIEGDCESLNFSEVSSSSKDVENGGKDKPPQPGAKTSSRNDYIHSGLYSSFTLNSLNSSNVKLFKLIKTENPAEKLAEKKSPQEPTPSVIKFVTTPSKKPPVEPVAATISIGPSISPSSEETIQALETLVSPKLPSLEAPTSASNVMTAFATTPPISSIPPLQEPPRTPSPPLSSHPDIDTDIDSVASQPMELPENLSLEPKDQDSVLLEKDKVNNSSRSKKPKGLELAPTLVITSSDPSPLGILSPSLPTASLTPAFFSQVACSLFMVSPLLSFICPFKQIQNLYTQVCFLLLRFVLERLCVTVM
Summary of the method: as §1

ETV2 = biological target: T7, ETV2 (Homo sapiens, UniProt O00321 1-342)
T7 sequence: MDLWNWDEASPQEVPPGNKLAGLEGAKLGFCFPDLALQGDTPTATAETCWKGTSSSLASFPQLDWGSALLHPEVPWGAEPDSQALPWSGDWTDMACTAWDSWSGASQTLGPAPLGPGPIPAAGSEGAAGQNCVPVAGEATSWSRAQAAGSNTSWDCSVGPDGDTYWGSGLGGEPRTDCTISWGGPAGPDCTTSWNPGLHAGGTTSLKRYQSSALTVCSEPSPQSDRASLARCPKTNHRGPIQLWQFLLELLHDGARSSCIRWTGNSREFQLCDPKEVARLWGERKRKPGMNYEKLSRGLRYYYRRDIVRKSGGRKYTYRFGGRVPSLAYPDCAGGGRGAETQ
Summary of the method: as §1

ETV1 = ETV1 (Homo sapiens, UniProt P50549 1-477)
Summary of the method: as §1

ERF = biological target: T8, ERF (Homo sapiens, UniProt P50548 1-548)
T8 sequence: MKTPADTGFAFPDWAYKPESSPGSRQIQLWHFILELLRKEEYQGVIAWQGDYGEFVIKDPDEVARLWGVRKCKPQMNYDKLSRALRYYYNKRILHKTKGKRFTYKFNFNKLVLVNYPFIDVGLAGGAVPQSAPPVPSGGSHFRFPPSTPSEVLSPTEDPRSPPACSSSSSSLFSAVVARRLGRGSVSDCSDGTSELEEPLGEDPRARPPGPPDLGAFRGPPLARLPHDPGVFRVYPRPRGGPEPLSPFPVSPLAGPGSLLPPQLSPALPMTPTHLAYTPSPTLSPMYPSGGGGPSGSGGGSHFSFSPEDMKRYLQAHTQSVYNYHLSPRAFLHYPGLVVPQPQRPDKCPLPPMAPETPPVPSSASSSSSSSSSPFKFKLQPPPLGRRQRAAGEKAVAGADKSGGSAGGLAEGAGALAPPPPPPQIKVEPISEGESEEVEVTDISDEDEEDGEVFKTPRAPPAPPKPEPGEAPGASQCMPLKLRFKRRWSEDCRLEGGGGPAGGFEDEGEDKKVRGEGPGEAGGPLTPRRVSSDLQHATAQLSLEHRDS
Summary of the method: as §1

ETV3L = biological target: T9, ETV3L (Homo sapiens, UniProt Q6ZN32 1-361)
T9 sequence: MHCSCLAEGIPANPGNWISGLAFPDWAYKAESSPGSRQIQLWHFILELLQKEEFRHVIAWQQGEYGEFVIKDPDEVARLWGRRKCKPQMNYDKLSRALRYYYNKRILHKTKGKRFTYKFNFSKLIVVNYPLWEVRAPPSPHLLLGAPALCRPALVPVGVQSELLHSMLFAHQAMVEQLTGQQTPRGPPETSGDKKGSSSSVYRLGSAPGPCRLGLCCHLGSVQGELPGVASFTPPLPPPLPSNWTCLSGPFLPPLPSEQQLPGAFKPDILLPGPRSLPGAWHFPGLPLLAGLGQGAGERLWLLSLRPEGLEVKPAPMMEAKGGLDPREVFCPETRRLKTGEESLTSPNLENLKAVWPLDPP
Summary of the method: as §1

ETS2 = biological target: T10, ETS2 (Homo sapiens, UniProt P15036 1-469)
T10 sequence: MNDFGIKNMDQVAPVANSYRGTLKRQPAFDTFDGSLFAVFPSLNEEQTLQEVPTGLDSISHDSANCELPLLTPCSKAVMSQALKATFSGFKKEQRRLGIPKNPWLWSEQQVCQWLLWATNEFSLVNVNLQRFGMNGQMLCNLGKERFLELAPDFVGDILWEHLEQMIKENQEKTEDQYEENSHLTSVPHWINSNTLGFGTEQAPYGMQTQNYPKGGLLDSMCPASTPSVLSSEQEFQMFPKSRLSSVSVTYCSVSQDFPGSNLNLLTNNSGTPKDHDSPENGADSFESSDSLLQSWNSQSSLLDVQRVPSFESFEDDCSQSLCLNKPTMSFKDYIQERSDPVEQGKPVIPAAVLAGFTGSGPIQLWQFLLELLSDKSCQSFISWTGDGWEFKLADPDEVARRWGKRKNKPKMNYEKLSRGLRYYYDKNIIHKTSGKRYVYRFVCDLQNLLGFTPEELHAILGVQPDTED
Summary of the method: as §1

SPDEF = biological target: T11, SPDEF (Homo sapiens, UniProt O95238 1-335)
T11 sequence: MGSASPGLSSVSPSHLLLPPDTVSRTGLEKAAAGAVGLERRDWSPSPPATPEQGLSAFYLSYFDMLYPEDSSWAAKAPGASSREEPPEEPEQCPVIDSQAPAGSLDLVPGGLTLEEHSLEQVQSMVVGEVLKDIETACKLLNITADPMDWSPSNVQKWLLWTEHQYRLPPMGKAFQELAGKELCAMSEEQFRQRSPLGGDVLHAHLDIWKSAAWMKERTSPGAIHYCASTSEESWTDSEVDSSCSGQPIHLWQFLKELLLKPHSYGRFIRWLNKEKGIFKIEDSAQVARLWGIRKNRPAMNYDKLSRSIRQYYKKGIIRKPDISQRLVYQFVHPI
Summary of the method: as §1

ETV7 = biological target: T12, ETV7 (Homo sapiens, UniProt Q9Y603 1-341)
T12 sequence: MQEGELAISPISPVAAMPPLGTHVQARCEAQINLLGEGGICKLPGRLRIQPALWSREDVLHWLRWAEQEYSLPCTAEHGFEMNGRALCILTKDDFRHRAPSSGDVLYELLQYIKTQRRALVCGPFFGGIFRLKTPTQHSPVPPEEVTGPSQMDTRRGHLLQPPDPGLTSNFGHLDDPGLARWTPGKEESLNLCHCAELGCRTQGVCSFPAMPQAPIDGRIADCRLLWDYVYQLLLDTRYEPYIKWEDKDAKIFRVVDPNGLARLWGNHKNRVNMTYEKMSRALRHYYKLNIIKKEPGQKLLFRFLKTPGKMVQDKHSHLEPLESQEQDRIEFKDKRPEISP
Summary of the method: as §1

ETV3 = biological target: T13, ETV3 (Homo sapiens, UniProt P41162-2 1-143)
T13 sequence: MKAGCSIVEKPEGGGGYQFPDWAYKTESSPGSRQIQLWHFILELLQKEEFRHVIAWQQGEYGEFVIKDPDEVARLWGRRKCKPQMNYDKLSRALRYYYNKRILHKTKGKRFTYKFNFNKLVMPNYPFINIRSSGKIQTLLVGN
Summary of the method: as §1

ETV6 = ETV6 (Homo sapiens, UniProt P41212 1-452)
Summary of the method: as §1

Chain of ETV6 (P41212 whole entry): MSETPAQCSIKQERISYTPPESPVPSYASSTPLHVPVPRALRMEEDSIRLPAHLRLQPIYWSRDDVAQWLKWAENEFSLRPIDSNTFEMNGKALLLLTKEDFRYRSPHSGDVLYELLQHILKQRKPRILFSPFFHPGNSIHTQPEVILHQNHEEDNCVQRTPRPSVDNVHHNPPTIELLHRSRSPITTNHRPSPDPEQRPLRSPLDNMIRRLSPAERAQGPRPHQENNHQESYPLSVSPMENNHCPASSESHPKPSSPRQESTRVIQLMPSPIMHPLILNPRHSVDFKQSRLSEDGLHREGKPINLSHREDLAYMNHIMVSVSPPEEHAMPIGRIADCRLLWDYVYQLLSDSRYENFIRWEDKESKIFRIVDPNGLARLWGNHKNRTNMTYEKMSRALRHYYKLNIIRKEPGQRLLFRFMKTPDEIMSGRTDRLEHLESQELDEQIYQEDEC
Chain of ELF1 (P32519 whole entry): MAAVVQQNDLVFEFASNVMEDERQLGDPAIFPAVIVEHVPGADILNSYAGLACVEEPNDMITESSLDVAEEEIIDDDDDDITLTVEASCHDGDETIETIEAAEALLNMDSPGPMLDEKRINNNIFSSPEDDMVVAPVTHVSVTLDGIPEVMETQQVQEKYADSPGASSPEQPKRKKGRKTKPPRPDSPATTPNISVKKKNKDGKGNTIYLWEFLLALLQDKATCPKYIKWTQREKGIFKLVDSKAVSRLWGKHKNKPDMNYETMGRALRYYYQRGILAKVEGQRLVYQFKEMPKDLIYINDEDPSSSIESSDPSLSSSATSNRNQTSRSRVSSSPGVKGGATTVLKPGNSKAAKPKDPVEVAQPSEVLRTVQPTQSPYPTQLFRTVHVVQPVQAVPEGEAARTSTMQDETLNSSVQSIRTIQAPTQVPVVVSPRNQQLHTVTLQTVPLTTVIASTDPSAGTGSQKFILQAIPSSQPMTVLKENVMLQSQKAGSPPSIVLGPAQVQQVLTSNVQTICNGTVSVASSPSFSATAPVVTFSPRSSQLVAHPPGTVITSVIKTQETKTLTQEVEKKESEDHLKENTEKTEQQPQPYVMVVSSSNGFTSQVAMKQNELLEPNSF
Chain of ELF4 (Q99607 whole entry): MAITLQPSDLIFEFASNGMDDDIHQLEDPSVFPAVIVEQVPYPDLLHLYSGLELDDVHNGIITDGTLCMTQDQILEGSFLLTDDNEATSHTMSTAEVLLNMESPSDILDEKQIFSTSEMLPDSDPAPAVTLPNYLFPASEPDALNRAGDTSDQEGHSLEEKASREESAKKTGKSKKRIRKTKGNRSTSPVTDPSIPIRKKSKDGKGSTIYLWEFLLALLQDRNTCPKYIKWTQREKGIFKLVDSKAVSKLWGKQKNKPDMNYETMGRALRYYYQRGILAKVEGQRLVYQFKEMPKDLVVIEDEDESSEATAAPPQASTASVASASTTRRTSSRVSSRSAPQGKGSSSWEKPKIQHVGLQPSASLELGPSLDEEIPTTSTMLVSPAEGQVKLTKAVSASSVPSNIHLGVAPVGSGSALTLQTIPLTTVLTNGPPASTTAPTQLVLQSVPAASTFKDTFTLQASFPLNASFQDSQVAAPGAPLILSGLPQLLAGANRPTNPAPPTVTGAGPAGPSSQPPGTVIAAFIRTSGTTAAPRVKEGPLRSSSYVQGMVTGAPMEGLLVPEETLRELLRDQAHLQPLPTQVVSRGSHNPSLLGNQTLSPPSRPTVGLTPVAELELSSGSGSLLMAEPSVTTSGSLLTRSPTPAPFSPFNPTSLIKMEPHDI
Chain of ETV1 (P50549 whole entry): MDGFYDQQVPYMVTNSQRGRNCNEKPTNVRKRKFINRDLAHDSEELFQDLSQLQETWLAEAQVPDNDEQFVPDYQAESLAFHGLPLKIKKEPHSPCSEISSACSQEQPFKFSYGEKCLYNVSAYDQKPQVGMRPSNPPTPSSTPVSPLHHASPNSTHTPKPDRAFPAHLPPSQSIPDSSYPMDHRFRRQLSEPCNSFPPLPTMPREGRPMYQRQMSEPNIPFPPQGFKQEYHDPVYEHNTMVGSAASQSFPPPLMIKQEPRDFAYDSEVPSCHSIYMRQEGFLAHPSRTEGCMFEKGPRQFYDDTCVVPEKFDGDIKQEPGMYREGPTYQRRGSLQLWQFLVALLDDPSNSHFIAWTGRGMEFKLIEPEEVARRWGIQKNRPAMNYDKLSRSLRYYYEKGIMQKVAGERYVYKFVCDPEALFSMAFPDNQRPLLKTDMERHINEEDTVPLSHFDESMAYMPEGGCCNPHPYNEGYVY
Chain of ETV5 (P41161 whole entry): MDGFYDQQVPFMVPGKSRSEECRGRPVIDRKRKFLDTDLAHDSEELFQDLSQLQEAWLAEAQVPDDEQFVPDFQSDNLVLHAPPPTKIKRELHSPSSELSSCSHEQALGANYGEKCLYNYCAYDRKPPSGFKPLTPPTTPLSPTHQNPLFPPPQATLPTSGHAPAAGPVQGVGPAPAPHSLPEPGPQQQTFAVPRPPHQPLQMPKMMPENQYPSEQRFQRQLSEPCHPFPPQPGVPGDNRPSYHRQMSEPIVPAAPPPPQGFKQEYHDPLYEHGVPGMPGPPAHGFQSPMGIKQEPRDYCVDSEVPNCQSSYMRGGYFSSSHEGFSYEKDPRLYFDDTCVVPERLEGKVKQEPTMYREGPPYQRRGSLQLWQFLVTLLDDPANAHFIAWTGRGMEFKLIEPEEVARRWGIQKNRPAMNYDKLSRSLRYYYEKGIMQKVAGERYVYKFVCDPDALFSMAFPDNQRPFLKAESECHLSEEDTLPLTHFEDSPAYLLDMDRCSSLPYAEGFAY

AGCACA
binding signal (ELK1): 1.01 fold enrichment (6-mer frequency, TF over GST control)
binding signal (GABPA): 1.08 fold enrichment (6-mer frequency, TF over GST control)
binding signal (ERG): 1.03 fold enrichment (6-mer frequency, TF over GST control)
binding signal (ELF1): 1.06 fold enrichment (6-mer frequency, TF over GST control)
binding signal (EHF): 1.04 fold enrichment (6-mer frequency, TF over GST control)
binding signal (FEV): 1.12 fold enrichment (6-mer frequency, TF over GST control)
binding signal (ETV5): 1.07 fold enrichment (6-mer frequency, TF over GST control)
binding signal (ELF4): 1.08 fold enrichment (6-mer frequency, TF over GST control)
binding signal (ELK4): 1.02 fold enrichment (6-mer frequency, TF over GST control)
binding signal (ETV2): 1.12 fold enrichment (6-mer frequency, TF over GST control)
binding signal (ETV1): 1.02 fold enrichment (6-mer frequency, TF over GST control)
binding signal (ERF): 1.13 fold enrichment (6-mer frequency, TF over GST control)
binding signal (ETV3L): 1.14 fold enrichment (6-mer frequency, TF over GST control)
binding signal (ETS2): 1.02 fold enrichment (6-mer frequency, TF over GST control)
binding signal (SPDEF): 1.07 fold enrichment (6-mer frequency, TF over GST control)
binding signal (ETV7): 1.01 fold enrichment (6-mer frequency, TF over GST control)
binding signal (ETV3): 1.05 fold enrichment (6-mer frequency, TF over GST control)
binding signal (ETV6): 1.11 fold enrichment (6-mer frequency, TF over GST control)
